# Assay outcomes (PubChem BioAssay)
# esBAF inh – Bmi1 luciferase reporter increase in mESCs, primary screen, esBAF inhibitor project, mouse ES cells, Bmi1 luciferase knock-in, single point; 350,000 tested, 2% active; reporter increase, % at 12.5 µM; AID 602393, 2012; 24 h; 100% = twice the neutral-well signal; in the data active means activation above about 40%;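 further: 0% = median of the plate's neutral control wells and 100% = double that signal; a rise in the Bmi1 reporter signal indicates esBAF inhibition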
# Dyrk1A ADPGlo – rat Dyrk1A kinase inhibitors, primary screen, biochemical, single point, plate reader. Dual specificity tyrosine-phosphorylation-regulated kinase 1A (Rattus norvegicus), Q63470. inhibition, % at 12.5 µM. 310,000 tested, 0.43% active. ADP-Glo luminescence, NFATc1 peptide; in the data active means inhibition above about 50%;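 further: plate controls were vehicle with enzyme for no effect and no enzyme for full effect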
# CDK5 inh – inhibitors of human CDK5/p35 kinase, primary screen, biochemical, single concentration | AID 488839, 2010 | Recombinant CDK5/p35, ADP-Glo luminescence, 60 min | 330,000 tested, 0.01% active | Cyclin-dependent kinase 5 (Homo sapiens) + Cyclin-dependent kinase 5 activator 1 (Homo … | inhibition, % at 10 µM;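 active means highest replicate inhibition of at least 50% and at least 75% of replicates reaching 50%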;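 further: plate controls were DMSO neutral control for no effect and GW8510 at 10 µM for full effect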
# dFosB activator – activators of delta FosB homodimer, primary screen, biochemical, fluorescence polarization, TAMRA-CDK5 oligo, single point. Protein FosB (Mus musculus), P13346. purified delta FosB; percent of positive-control signal above neutral wells. activation, % at 25 µM. 340,000 tested, 0.99% active. AID 493131, 2011;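 active means mean activation above about 17%, with every replicate also reaching it, limit read from the data, passing the limit was not always enough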
# Target sequence (P13346 whole entry, looked up): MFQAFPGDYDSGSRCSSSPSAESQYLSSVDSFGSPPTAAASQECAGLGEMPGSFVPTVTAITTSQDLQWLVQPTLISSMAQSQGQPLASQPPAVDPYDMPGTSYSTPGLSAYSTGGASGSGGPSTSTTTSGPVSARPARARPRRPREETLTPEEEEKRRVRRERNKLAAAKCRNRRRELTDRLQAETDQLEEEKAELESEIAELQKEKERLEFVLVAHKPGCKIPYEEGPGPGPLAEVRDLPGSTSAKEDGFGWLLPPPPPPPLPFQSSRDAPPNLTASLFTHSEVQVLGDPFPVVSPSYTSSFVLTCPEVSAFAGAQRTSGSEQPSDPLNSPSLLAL
# SMARCA2 act – SMARCA2 (BRM) function activators, primary screen, cell-based, luminescence, high throughput; MG213 cells, MMTV-luciferase reporter, dexamethasone, overnight; 370,000 tested, 1% active; activation, % at 9.1 µM; in the data active means activation above about 7.8%;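 further: 0% = vehicle wells and 100% = reference activator wells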
# Rtt109 Vps75 – inhibitors of C. albicans Rtt109/Vps75 HAT, primary screen, biochemical, ThioGlo CoA-SH fluorescence, plate reader; 330,000 tested, 0.16% active; AID 540336, 2011; inhibition, % at 34.9 µM; Histone acetyltransferase RTT109 (Candida albicans (strain SC5314 / ATCC MYA-2876)), …; purified Rtt109/Vps75, 4 h;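 active means inhibition of at least 50% in every replicate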
# * marks the source's active call; other numbers are inactive results; · = not tested or not shown. Compounds with a hit are over-represented: about 3.2% of the library has one in this group of screens.
SMILES,esBAF inh,Dyrk1A ADPGlo,CDK5 inh,dFosB activator,SMARCA2 act,Rtt109 Vps75
COc1cccc(N=Nc2c(C)[nH]n(-c3ccccc3)c2=O)c1,35.0,3.4,0.1,-3.2,2.8,4.6
O=C(NC(=O)N1CCN(c2cccc(Cl)c2)CC1)c1ccc(Cl)cc1,-2.6,0.2,-3.3,-6.5,0.5,3.6
N#Cc1cc2c(nc1SCC(=O)Nc1sc3c(c1C#N)CCC3)CCCC2,10.0,20.1,1.2,0.1,3.5,-2.0
O=C(Cc1ccc2c(c1)OCCO2)c1c(O)cc(O)cc1O,55.4*,4.1,-1.4,-4.3,0.7,·
O=C(CCCN1CCOCC1)c1ccc2c(c1)OCCO2,50.0*,1.9,0.1,1.8,4.2,·
C/C(=N\NC(=O)c1ccc(Br)cc1)c1ccccc1,46.6*,3.4,0.7,8.8,1.8,-1.7
Cc1nc2c(OCc3ccc(F)cc3)cccn2c1N(C)C(=O)CCC1CCCC1,8.0,·,·,·,-3.8,·
O=C([C@H]1[C@H](CO)[C@H]2Cn3c(cccc3=O)[C@H]2N1Cc1ccccc1Cl)N1CCOCC1,-1.1,·,·,·,·,·
Cc1sc2ncn(/N=C/c3ccco3)c(=O)c2c1C,48.9*,0.2,2.4,-14.8,-1.4,-1.6
Cc1ccc(C(=O)Nc2nnc(NC(=S)Nc3ccccc3)s2)cc1,56.4*,·,0.3,1.8,2.2,-5.5
CCC(C)[C@H]1CNCCN1CC1(c2ccccc2)CC1 (stereo partly specified),6.2,9.4,0.3,4.4,-2.2,12.5
C[C@@H]1CCCCO[C@@H](CN(C)S(=O)(=O)c2ccc(F)cc2)[C@@H](C)CN([C@@H](C)CO)C(=O)c2cc(NC(=O)c3ccccc3)ccc2O1,1.1,·,·,·,·,·
Cc1ccccc1-c1nnc(-c2cccs2)o1,42.1*,14.3,0.5,-18.1,1.3,1.6
CC(C)c1ccc(Nc2ncc3c(n2)CCN(C(=O)Nc2ccc(F)c(Cl)c2)C3)cc1,56.3*,·,·,·,-1.2,·
N#Cc1c(NC(=O)c2ccco2)sc2c1CCC2,53.5*,4.5,-1.0,-4.2,2.8,-7.9
COc1ccc(OC)c(Cc2nnc(CCC(=O)N3CCCCCC3)o2)c1,52.4*,-3.8,0.4,-5.6,2.0,-7.3
C[C@@H]1CN([C@@H](C)CO)S(=O)(=O)c2ccc(-c3ccc(C(=O)N(C)C)cc3)cc2O[C@H]1CN(C)C(=O)C1CCC1,-5.6,·,·,·,·,·
Cc1sc(NC(=S)NC(=O)c2ccco2)c(C(N)=O)c1C,48.6*,-2.9,-3.8,-4.9,-0.7,4.0
COc1ccc(CNC[C@H]2O[C@@H](n3ccc(=O)[nH]c3=O)[C@H](O)[C@@H]2O)cc1OC,-3.7,0.1,-0.6,-0.3,1.4,-4.6
OC[C@@H]1CN(Cc2ccccc2)C[C@H](n2cnc3c(NCc4ccc(F)cc4)ncnc32)O1,46.0*,·,·,·,2.0,·
C[C@@H]1CN([C@H](C)CO)C(=O)c2cc(NS(=O)(=O)c3ccccc3)ccc2O[C@@H](C)CCCCO[C@H]1CN(C)S(=O)(=O)c1ccc(F)cc1,-0.9,·,·,·,·,·
O=C(NC(=S)Nc1cccc(O)c1)C12CC3CC(CC(C3)C1)C2,47.1*,·,·,·,-3.0,·
Nc1c(C(=O)NCCc2ccccc2)nnn1Cc1ccc(Cl)cc1,11.6,-2.9,0.1,2.8,-2.3,-5.0
O=C1c2ccccc2NC(c2cccc(Cl)c2)N1N=C1CCCCCC1 (stereo unspecified),55.4*,-1.9,1.0,-10.7,1.8,-2.2
O=C(/C=C1\NCC2c3ccccc3CCN2C1=O)c1ccccc1 (stereo unspecified),48.8*,4.9,-0.3,-7.8,1.8,2.1
SMILES,esBAF inh,Dyrk1A ADPGlo,CDK5 inh,dFosB activator,SMARCA2 act,Rtt109 Vps75
C[C@@H]1CCCCO[C@@H](CN(C)C(=O)C2CCCCC2)[C@H](C)CN([C@@H](C)CO)C(=O)c2cc(NC(=O)Cc3ccccc3)ccc2O1,14.9,·,·,·,·,·
Cc1ccc(NC(=O)NCC2CC2(Cl)Cl)cc1 (stereo unspecified),49.9*,-3.4,-1.9,0.7,3.9,0.2
COc1cccc(NC(=O)N2CCc3nc(Nc4cc(Cl)cc(Cl)c4)ncc3C2)c1,0.2,·,·,·,-2.6,·
C/C(=N\NC(=O)c1cccs1)c1c(O)cc(C)oc1=O,62.7*,-6.8,-0.5,3.8,3.8,4.3
O=C(C[C@H]1C=C[C@H](NC(=O)Nc2ccc(C(F)(F)F)cc2)[C@H](CO)O1)NCc1cc(F)cc(F)c1,15.6,·,·,·,·,·
CCOC(=O)c1cccc(N/C=C/C(=O)c2ccc(OC)c(OC)c2)c1,52.6*,-3.6,1.7,-6.2,2.4,3.7
CN1C(=O)c2cc(NC(=O)c3cccs3)ccc2OC[C@H]2O[C@@H](CC(=O)NCC(F)(F)F)CC[C@@H]21,2.6,·,·,·,·,·
CCn1cnc2c(Nc3cc(F)cc(F)c3)nc(C#N)nc21,56.5*,17.0,6.1,1.1,1.6,8.8
COc1ccc(-c2c3c(nc4sc(C(=O)Nc5ccccc5)c(N)c24)CCC3)cc1,53.0*,-4.2,-2.7,-3.5,-3.8,-4.1
Nc1cccc(-c2c[nH]c3ncc(-c4cccnc4)cc23)c1,-10.0,77.4*,10.3,-4.9,·,-10.0
O=C(NC(=S)Nc1ccccn1)c1ccc([N+](=O)[O-])cc1,76.6*,-6.1,-0.8,-5.7,4.2,-4.5
C=CCNc1nnc(-c2ccncc2)s1,·,12.1,-2.5,-4.1,1.8,1.9
Cc1cc(OCc2cc(C(=O)N3CCCCCC3)no2)cc(C)c1Cl,48.0*,-11.2,-3.8,-15.8,3.4,-3.6
Cc1nn(S(=O)(=O)c2ccc(C(C)C)cc2)c(C)c1S(=O)(=O)N1CCOCC1,-4.1,-1.8,0.1,-4.2,0.1,54.3*
O=C(CCN1CCc2ccccc2CC1)c1ccc2c(c1)OCCO2,-3.5,5.5,-6.5,-12.0,0.7,176.8*
Cc1cc(OCc2cc(C(=O)N(C)CC3CCOCC3)no2)cc(C)c1Cl,50.4*,·,·,-9.7,-0.7,7.4
C[C@@H]1CCCCO[C@@H](CN(C)C(=O)c2ccncc2)[C@@H](C)CN([C@H](C)CO)C(=O)c2cc(NS(=O)(=O)c3cn(C)cn3)ccc2O1,-2.0,·,·,·,·,·
CCNC(=O)C[C@H]1CC[C@@H]2[C@H](COC[C@H](O)CN2S(=O)(=O)c2ccccc2F)O1,1.9,·,·,·,·,·
CCCN1C[C@@H](C)[C@@H](OC)CN(C)C(=O)c2ccc(NC(=O)c3ccc(F)cc3)cc2OC[C@H]1C,-0.6,·,·,·,·,·
CN(C)c1ccc2c(c1)[C@@H]1C[C@H](CC(=O)N3CCc4ccccc4C3)O[C@@H](CO)[C@@H]1O2,9.2,·,·,·,·,·
CCCC#Cc1ccc2c(c1)[C@@H]1[C@@H](CCN1S(=O)(=O)c1ccc(C)cc1)[C@@H](CO)N2C,-5.5,·,·,·,·,·
CN1/C(=C/c2cccc[n+]2C)Sc2ccccc21,-20.3,-4.2,-1.3,16.0,-0.4,2.6
COc1ccccc1C(=O)O/N=C(\N)c1ccc(Cl)cc1,52.1*,1.6,0.2,1.4,6.1,-0.1
